Reference: PubChem BioAssay (NCATS)
Results filed as inconclusive are left out. The source made the active and inactive calls. Unless noted, calls follow the shape of the dose curve; as a rule, active = well fitted curve in the direction sought with a large enough effect; inconclusive = small, poorly fitted or top-dose-only effect, or another doubt; inactive = no such curve, though single readings can be large; an effect the other way counts as inactive or inconclusive.

Key:
[1] = biological target: Mitogen-activated protein kinase 10 (Mus musculus) (UniProt Q61831); test: JNK3 AlphaScreen Assay (AID 530; active = well fitted curve in either direction with a large enough effect, not every such curve was filed as active;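 also: kinase came from lysate of stimulated human HepG2 cells; signal reports phosphorylation of biotinylated GST-cJun 1-79 at Ser73 with 10 µM ATP; % is scaled to controls: 0 for no effect and ±100 for the full control effect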)
Summary of the method: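 HepG2 lysate (IL-1b/TNFa pre-activated) + biotin-GST-cJun 1-79 + anti-pSer73 cJun; cpd titration, 15 min RT; ATP 10 uM start; Tris pH 7.6, MgCl2, DTT, vanadate; beads in EDTA buffer; AlphaScreen.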

[2] = Cell Viability - HUV-EC-C (AID 542); also: % is scaled to controls: 0 for no effect and ±100 for the full control effect; nearly all actives have a fitted effect of over 35% in size
Summary of the method: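 Luminescent ATP read-out (CellTiter-Glo, 20 min room temperature) after 40 hr compound treatment of HUV-EC-C cells at 37 °C. Concentration-response data fitted with the standard Hill equation to give AC50; tamoxifen and doxorubicin served as positive controls.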

[3] = Cell Viability - Renal Proximal Tubule (AID 545); also: nearly all actives have a fitted effect of over 40% in size
Summary of the method: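 In this qHTS format, normal rat kidney-derived proximal tubule cells in complete culture medium receive compound titrations, then sit 40 hours at 37 °C before luciferase-based ATP quantitation; potency is reported as AC50 from concentration-response curves.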

[4] = Cellular Toxicity (caspase-3) HepG2 (AID 654);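 also: cells exposed to compound for 16 hours before reading; 0% = DMSO alone and 100% = caspase signal from 100 µM tamoxifen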
Summary of the method: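 Luminescent Caspase-Glo 3/7 readout after 16 hr compound exposure of human hepatocellular carcinoma HepG2 cells at 37 °C; qHTS concentration-response, normalized DMSO = 0%, 100 uM tamoxifen = 100%; AC50 by standard Hill equation.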

[5] = Cellular Toxicity (caspase-3) Jurkat (AID 655); conditions: Jurkat caspase-3 activation, luminescence; caspase-3 activation: at 92.2 µM (top of the series), DMSO = 0%, tamoxifen = 100%;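 also: cells exposed to compound for 16 h at 37 °C before reading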
Summary of the method: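 qHTS in human Jurkat T-cell leukemia line: 16 hr compound treatment at 37 °C, caspase-3/7 activity measured by Caspase-Glo luminescence. AC50 derived from Hill equation.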

[6] = Cellular Toxicity (caspase-3) NIH 3T3 (AID 666);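 also: 0% = DMSO basal and 100% = 100 µM tamoxifen stimulation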
Summary of the method: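 NIH 3T3, 1000 cells/well, 5 hr settle then 16 hr compound at 37°C; Caspase-Glo 3/7, 20 min RT, luminescence. DMSO = basal, 100 uM tamoxifen = 100%. Hill-equation AC50, qHTS.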

[7] = MultiTox-Fluor Cytotoxicity Assay - LYMP1-001 - Dead Cells (AID 946);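 also: 0% = DMSO and 100% = tetraoctylammonium bromide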
Summary of the method: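 AC50 from Hill fit of concentration-response; data normalized to DMSO (basal) and 15 uM tetraoctylammonium bromide (100%). LYMP1-001 lymphoblastoid cells, 2500/well, 16 hr compound at 37 C; dead-cell protease fluorescence, Ex/Em 485/520.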

[8] = MultiTox-Fluor Cytotoxicity Assay - LYMP1-002 - Live Cells (AID 955);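 also: cells exposed to compound for 16 hours; % is scaled to controls: 0 for no effect and ±100 for the full control effect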
Summary of the method: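 LYMP1-002 lymphoblastoid cells; 2500 cells/well; 16 hr compound exposure, 37 C; MultiTox-Fluor reagent 60 min RT; live-cell fluorescence Ex/Em=405/510; qHTS concentration-response, Hill-equation AC50; tetraoctylammonium bromide positive control.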

[9] = Cell Viability - LYMP2-009 (AID 968);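 also: 0% = DMSO alone and the full-kill end = tetraoctylammonium bromide at 92 µM; nearly all actives have a fitted effect of over 55% in size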
[10] = Cell Viability - LYMP2-023 (AID 975);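 also: cellular ATP measured by luciferase luminescence as viability proxy; cells exposed to compound for 24 hours at 37 °C; plate controls were DMSO only for no effect and 92 µM tetraoctylammonium bromide control for full effect; nearly all actives have a fitted effect of over 55% in size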
Summary of the method: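 CellTiter-Glo luminescence after 30 min at room temperature; decrease in intracellular ATP reflects toxicity. Cells: human lymphoblastoid line, 2500/well, 24 hr compound exposure at 37 C. AC50 fitted to standard Hill equation from concentration-response.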

[11] = Cell Viability - LYMP2-002 (AID 977);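 also: plate controls were DMSO only for no effect and 92 µM tetraoctylammonium bromide for full effect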
Summary of the method: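 Human lymphoblastoid cells, 2500/well, complete medium; 5 h 37 C settle; compound 24 h 37 C; CellTiter-Glo, 30 min RT; luminescence. Decrease in ATP = cytotoxicity; AC50 via Hill equation.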

[12] = Cell Viability - LYMP2-026 (AID 989); also: % is scaled to controls: 0 for no effect and ±100 for the full control effect; nearly all actives have a fitted effect of over 50% in size
Summary of the method: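 qHTS cytotoxicity: 2500 cells/well, 5 hr 37 C, compound 24 hr 37 C, CellTiter-Glo 30 min RT, luminescence. Tetraoctylammonium bromide positive control. AC50 via standard Hill fit.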

[13] = Cell Viability - LYMP1-002 - Assay at 24 hr (AID 993); also: % is scaled to controls: 0 for no effect and ±100 for the full control effect
Summary of the method: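 CellTiter-Glo luminescence (intracellular ATP) after 24 h compound exposure, 37 C, in LYMP1-002 human lymphoblastoid cells; decreased ATP taken as cytotoxicity. AC50 from standard Hill fit of concentration-response curves.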

[14] = biological target: Peroxisome proliferator-activated receptor gamma (Homo sapiens) (UniProt P37231); test: qHTS assay for small molecule agonists of peroxisome proliferator-activated receptor gamma signaling (AID 588536; active = well fitted curve in the direction sought with a large enough effect in the signal ratio, with a control signal flat, not every such curve was filed as active; the % refers to the signal ratio;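 also: 0% = DMSO basal wells and 100% = rosiglitazone at 2 µM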)
Peroxisome proliferator-activated receptor gamma (Homo sapiens), sequence (P37231 whole entry, looked up): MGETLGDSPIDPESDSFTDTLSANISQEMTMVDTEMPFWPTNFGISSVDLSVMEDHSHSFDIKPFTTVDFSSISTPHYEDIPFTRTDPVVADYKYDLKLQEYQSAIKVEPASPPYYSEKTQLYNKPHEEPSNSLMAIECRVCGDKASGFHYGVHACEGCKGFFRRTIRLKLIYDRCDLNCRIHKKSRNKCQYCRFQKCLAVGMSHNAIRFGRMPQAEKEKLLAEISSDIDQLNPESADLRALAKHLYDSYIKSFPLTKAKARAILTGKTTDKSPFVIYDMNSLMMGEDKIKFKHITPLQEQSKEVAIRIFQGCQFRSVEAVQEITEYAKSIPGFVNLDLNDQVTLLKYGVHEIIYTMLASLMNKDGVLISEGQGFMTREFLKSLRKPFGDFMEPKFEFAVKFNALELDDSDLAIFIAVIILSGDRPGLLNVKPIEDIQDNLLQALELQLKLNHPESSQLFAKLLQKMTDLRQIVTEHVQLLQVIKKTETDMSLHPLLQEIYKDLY
Summary of the method: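 Compound treatment: 16 h, 37 C, HEK293 GeneBLAzer cells. Detection: CCF4, 2 h RT. Values: Hill-fit EC50, efficacy as % of 2 uM rosiglitazone.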

[15] = biological target: Vitamin D3 receptor (Homo sapiens) (UniProt P11473); test: qHTS assay for small molecule agonists of vitamin D receptor signaling (AID 588543; calls by dose curve;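 also: 0% = DMSO basal and 100% = reference agonist control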)
Vitamin D3 receptor (Homo sapiens), sequence (P11473 whole entry, looked up): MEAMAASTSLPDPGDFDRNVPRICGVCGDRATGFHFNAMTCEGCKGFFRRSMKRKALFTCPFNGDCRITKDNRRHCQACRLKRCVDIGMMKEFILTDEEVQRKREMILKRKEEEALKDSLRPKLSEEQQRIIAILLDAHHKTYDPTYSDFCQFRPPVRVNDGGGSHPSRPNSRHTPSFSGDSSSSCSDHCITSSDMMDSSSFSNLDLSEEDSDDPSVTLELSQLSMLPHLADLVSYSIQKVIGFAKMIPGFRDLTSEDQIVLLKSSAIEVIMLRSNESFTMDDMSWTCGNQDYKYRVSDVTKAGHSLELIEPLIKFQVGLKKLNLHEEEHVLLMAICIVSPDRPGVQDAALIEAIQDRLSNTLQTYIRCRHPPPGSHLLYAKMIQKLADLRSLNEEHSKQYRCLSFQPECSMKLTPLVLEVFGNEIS
Summary of the method: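 Measured: β-lactamase reporter activity (CCF4, 405 nm excitation, 460/530 nm emission) in HEK293T VDR-UAS-bla cells after 16 h compound exposure at 37 °C. Normalization against 50 nM 1α,25-dihydroxyvitamin D3 and DMSO; Hill-fit EC50.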

[16] = qHTS assay for small molecule disruptors of the mitochondrial membrane potential - 5 hr assay (AID 651755; calls by dose curve; also: nearly all actives have a fitted effect of over 40% in size; also: potency is read from the fitted curve at half-maximal effect)
Summary of the method: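 Read-out: ratiometric Mito-MPS fluorescence, green monomer (ex 490/em 535) vs red mitochondrial aggregate (ex 540/em 590). HepG2 cells treated 5 hr at 37C before 30 min dye loading.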

[17] = Cellular Toxicity (caspase-3) Renal Proximal Tubule (AID 667);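 also: cells exposed to compound for 16 hours at 37 °C before detection; 0% = DMSO basal and 100% = 10 µM staurosporine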
Summary of the method: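 Caspase-Glo 3/7 read-out, rat primary kidney proximal tubule cells. Compound exposure 16 h, 37 °C; detection after 1 h at RT. Activity scaled to DMSO and 10 uM staurosporine.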

[18] = MultiTox-Fluor Cytotoxicity Assay - LYMP1-001 - Live Cells (AID 947);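 also: 0% = DMSO only and full inhibition = tetraoctylammonium bromide control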
[19] = Cell Viability - LYMP2-011 (AID 969);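 also: cells exposed to compound for 24 hours; 0% = DMSO only and full inhibition = 92 µM tetraoctylammonium bromide; nearly all actives have a fitted effect of over 60% in size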
Summary of the method: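 Luminescent ATP read-out (CellTiter-Glo, 30 min RT) after 24 hr compound exposure at 37 C in human lymphoblastoid cells, 2500 cells/well. Decreasing ATP indicates cytotoxicity; AC50 from standard Hill fit.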

[20] = Cell Viability - LYMP2-019 (AID 973);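 also: 0% = DMSO alone and full effect = 92 µM tetraoctylammonium bromide; nearly all actives have a fitted effect of over 55% in size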
Summary of the method: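 qHTS, 1536-well; 2500 cells/well; 5 hr pre-incubation, 24 hr compound exposure, 37 C; CellTiter-Glo added, 30 min RT; luminescence read; AC50 via standard Hill equation.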

[N-]=[N+]=[N-]
inactive: Potency [1] | Potency [2] | outcome [3] | outcome [4] | caspase-3 activation [5] 1.16% | Potency [6] | outcome [7] | outcome [8] | Potency [9] | Potency [10] | Potency [11] | Potency [12] | Potency [13] | outcome [14] | outcome [15] | Potency [16]

N#C/C(N)=C(/N)C#N
inactive: Potency [2] | outcome [4] | caspase-3 activation [5] 1.12% | Potency [6] | outcome [17] | outcome [7] | outcome [18] | Potency [9] | Potency [19] | Potency [20] | Potency [11] | Potency [13] | outcome [14] | outcome [15] | Potency [16]

CCN(CC)N=O
inactive: Potency [1] | Potency [2] | outcome [3] | outcome [4] | caspase-3 activation [5] 1.16% | outcome [17] | outcome [7] | outcome [18] | outcome [8] | Potency [9] | Potency [20] | Potency [10] | Potency [11] | Potency [12] | Potency [13] | outcome [14] | outcome [15] | Potency [16]

O=NN1CCCCC1
inactive: Potency [1] | outcome [3] | outcome [4] | caspase-3 activation [5] 1.18% | Potency [6] | outcome [17] | outcome [7] | outcome [8] | Potency [9] | Potency [19] | Potency [20] | Potency [10] | Potency [11] | Potency [12] | Potency [13] | outcome [14] | outcome [15] | Potency [16]

CSSC
inactive: Potency [1] | outcome [3] | outcome [4] | caspase-3 activation [5] -0.115% | Potency [6] | outcome [17] | outcome [7] | outcome [8] | Potency [19] | Potency [20] | Potency [10] | Potency [11] | Potency [12] | outcome [15]

Nc1cccc(Cl)c1
inactive: Potency [1] | outcome [4] | Potency [6] | outcome [7] | outcome [18] | Potency [9] | Potency [19] | Potency [11] | Potency [13] | outcome [14] | outcome [15] | Potency [16]

O=C(O)C(Cl)Br (stereo not drawn)
inactive: Potency [1] | Potency [2] | outcome [4] | caspase-3 activation [5] -0.427% | Potency [6] | outcome [18] | Potency [9] | Potency [19] | Potency [20] | Potency [10] | Potency [11] | Potency [12] | Potency [13] | outcome [14] | outcome [15] | Potency [16]

CC12CC1(C)C(=O)N(c1cc(Cl)cc(Cl)c1)C2=O (stereo not drawn)
inactive: Potency [1] | Potency [2] | outcome [3] | outcome [4] | Potency [6] | outcome [17] | outcome [7] | outcome [18] | outcome [8] | Potency [9] | Potency [19] | Potency [20] | Potency [10] | Potency [11] | Potency [12] | Potency [13] | outcome [14] | outcome [15]

ClCc1ccccc1
inactive: Potency [1] | outcome [3] | outcome [4] | caspase-3 activation [5] 0.582% | Potency [6] | outcome [17] | outcome [7] | outcome [18] | outcome [8] | Potency [9] | Potency [19] | Potency [20] | Potency [11] | Potency [12] | outcome [14] | outcome [15] | Potency [16]

O=Cc1ccc2c(c1)OCO2
inactive: Potency [1] | Potency [2] | outcome [3] | caspase-3 activation [5] -0.168% | Potency [6] | outcome [18] | Potency [9] | Potency [19] | Potency [20] | Potency [10] | Potency [12] | Potency [13] | outcome [14] | outcome [15] | Potency [16]

CC1CC(=O)O1 (stereo not drawn)
inactive: Potency [1] | Potency [2] | outcome [3] | outcome [4] | caspase-3 activation [5] -1.79% | Potency [6] | outcome [17] | outcome [7] | outcome [18] | outcome [8] | Potency [9] | Potency [20] | Potency [11] | Potency [12] | Potency [13] | outcome [14] | outcome [15] | Potency [16]

c1ccc(Nc2ccc(Nc3ccccc3)cc2)cc1
inactive: Potency [2] | outcome [4] | caspase-3 activation [5] 8.77% | Potency [6] | outcome [17] | outcome [7] | outcome [18] | outcome [8] | Potency [9] | Potency [20] | Potency [10] | Potency [11] | Potency [12] | Potency [13] | outcome [15]
active: Potency [16] 59.6 µM

CC(C)CC(C)N (stereo not drawn)
inactive: Potency [1] | Potency [2] | outcome [3] | outcome [4] | caspase-3 activation [5] 1.95% | Potency [6] | outcome [17] | outcome [7] | outcome [18] | outcome [8] | Potency [20] | Potency [10] | Potency [11] | Potency [13] | outcome [14] | Potency [16]

Oc1ccc(Cl)c(Cl)c1Cl
inactive: Potency [1] | Potency [2] | outcome [3] | Potency [6] | outcome [17] | outcome [7] | outcome [18] | Potency [9] | Potency [19] | Potency [20] | Potency [10] | Potency [11] | Potency [12] | outcome [14] | outcome [15]

CC(C)C#N
inactive: Potency [1] | Potency [2] | outcome [3] | outcome [4] | caspase-3 activation [5] -1.09% | Potency [6] | outcome [7] | outcome [8] | Potency [9] | Potency [19] | Potency [20] | Potency [10] | Potency [11] | Potency [12] | Potency [13] | outcome [14] | Potency [16]

Clc1ccccc1
inactive: Potency [1] | Potency [2] | outcome [4] | Potency [6] | outcome [17] | outcome [7] | outcome [18] | outcome [8] | Potency [9] | Potency [19] | Potency [20] | Potency [10] | Potency [11] | Potency [12] | Potency [13] | outcome [14] | outcome [15] | Potency [16]

C=CCCl
inactive: Potency [1] | Potency [2] | caspase-3 activation [5] 0.433% | Potency [6] | outcome [17] | outcome [18] | outcome [8] | Potency [9] | Potency [19] | Potency [20] | Potency [10] | Potency [11] | Potency [12] | Potency [13] | outcome [14] | outcome [15] | Potency [16]

CCC[N+](=O)[O-]
inactive: Potency [1] | Potency [2] | outcome [3] | outcome [4] | caspase-3 activation [5] -1.47% | outcome [17] | outcome [7] | outcome [18] | Potency [9] | Potency [19] | Potency [20] | Potency [10] | Potency [12] | Potency [13] | outcome [14] | outcome [15] | Potency [16]
